Bim-Mcl-1 = inhibitors of Bim peptide binding to Mcl-1, primary screen, biochemical, bead-based flow cytometry, multiplex | Induced myeloid leukemia cell differentiation protein Mcl-1 (Homo sapiens), Q07820 | Bim peptide-Mcl-1 binding | inhibition, % at 10 µM | 0.1% of 190,000 active; in the data active = inhibition above about 40%;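 note: 0% = no compound tracer wells and 100% = peptide blocker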
Target sequence (Q07820 whole entry, looked up): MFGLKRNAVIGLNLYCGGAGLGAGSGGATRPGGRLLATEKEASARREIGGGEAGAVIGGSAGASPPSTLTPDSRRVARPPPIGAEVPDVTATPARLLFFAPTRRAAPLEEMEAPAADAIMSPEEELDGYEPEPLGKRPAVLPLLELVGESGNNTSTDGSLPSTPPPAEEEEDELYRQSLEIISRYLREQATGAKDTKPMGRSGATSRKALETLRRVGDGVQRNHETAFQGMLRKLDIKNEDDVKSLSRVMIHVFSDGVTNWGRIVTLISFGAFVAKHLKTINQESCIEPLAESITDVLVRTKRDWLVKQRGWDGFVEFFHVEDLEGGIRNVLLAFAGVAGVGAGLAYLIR
MCL1 BIM primary = inhibitors of MCL1 binding to BIM-BH3, primary screen, biochemical, fluorescence polarization; Induced myeloid leukemia cell differentiation protein Mcl-1 (Homo sapiens), Q07820; GST-MCL1 / FITC-Bim-BH3 fluorescence polarization; inhibition, % at 10.9 µM; 0.68% of 320,000 active; AID 2057, 2009;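 active = inhibition above the mean inhibition of all tested compounds plus 3 SD, set per campaign, cut at about 40% in these data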;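 note: 0% = DMSO wells and 100% = unlabeled Bim-BH3 peptide control; higher means more loss of mP so more displacement of Bim peptide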
14-3-3 Bad PPI = inhibitors of 14-3-3 zeta/Bad binding, primary screen, biochemical, TR-FRET, bovine 14-3-3 zeta; 14-3-3 protein zeta/delta (Bos taurus), P63103; TR-FRET 14-3-3zeta/Dy647-pBad peptide displacement, 1 h; inhibition, % at 21.7 µM; 0.71% of 220,000 active; AID 781, 2007;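 active = inhibition above about 70%, limit read from the data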;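 note: 0% = full 14-3-3 plus peptide FRET controls and 100% = background without 14-3-3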
Target sequence (P63103 whole entry, looked up): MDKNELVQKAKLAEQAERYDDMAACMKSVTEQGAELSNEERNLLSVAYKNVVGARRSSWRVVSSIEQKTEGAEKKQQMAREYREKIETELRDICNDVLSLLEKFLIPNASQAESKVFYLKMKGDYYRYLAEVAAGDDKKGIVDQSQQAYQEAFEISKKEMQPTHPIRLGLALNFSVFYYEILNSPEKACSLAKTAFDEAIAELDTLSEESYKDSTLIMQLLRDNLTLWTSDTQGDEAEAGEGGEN
Mcl1 Noxa PPI = Mcl-1/Noxa binding inhibitors, primary screen, biochemical, TR-FRET, 1536-well. Induced myeloid leukemia cell differentiation protein Mcl-1 (Homo sapiens), Q07820. TR-FRET Mcl-1/Noxa peptide binding, 2 h. inhibition, % at 21.7 µM. 1.5% of 220,000 active. AID 1022, 2008;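 active = compounds that cut the protein-peptide binding signal by more than 50% relative to plate controls in a single-dose test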;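 note: His-tagged Mcl-1 with rhodamine Noxa BH3 peptide and terbium anti-His antibody; 0% = Mcl-1 plus Noxa peptide wells and 100% = peptide-only wells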
Mcl1-Bid inh = Mcl-1/Bid binding inhibitors, primary screen, biochemical, TR-FRET, 1536-well; inhibition, % at 21.7 µM; 0.97% of 220,000 active; TR-FRET Mcl-1/Bid-Dy647 peptide binding; Induced myeloid leukemia cell differentiation protein Mcl-1 (Homo sapiens), Q07820;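 active = compounds that cut the binding signal by more than half at the single screening dose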;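 note: His-tagged Mcl-1 with europium anti-His antibody binding Bid BH3 peptide; 0% = Mcl-1 plus peptide wells and 100% = peptide-only wells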
Numbers without * were called inactive; . = not tested or not shown; [ ] = remark or other dose. Compounds with a hit are over-represented: about 2.5% of the library has one in this group of screens.

SMILES	Bim-Mcl-1	MCL1 BIM primary	14-3-3 Bad PPI	Mcl1 Noxa PPI	Mcl1-Bid inh
O=C(N/N=C/C1=C(N2CCOCC2)C(=C\c2ccccc2)/CC1)Nc1ccccc1	-11	1	5	-19	-16
COc1ccc2ccccc2c1CN1CCN(Cc2ccccc2)CC1	-5	5	91*	17	11
CN(C)CCCNc1oc(-c2ccccc2)nc1C#N	-2	5	0	53*	-20
Cc1cccn2c(=O)c3cc(C(=O)NCc4ccco4)c(=N)n(CCc4ccccc4)c3nc12	.	37	15	80*	1
O=c1[nH]c2ccccc2c2nc3ccccn3c12	3	-2	11	-4	5
O=C(COC(=O)c1ccccc1O)Nc1ncc(Cl)cc1Cl	0	40*	41	44	-73
O=C(N/N=C/c1cc(Cl)ccc1O)c1ccc(Br)cc1	2	5	21	63*	-25
COc1c(C)cc(Br)cc1C(=O)Nc1ccc(S(N)(=O)=O)cc1	44*	-1	-13	7	-31
O=C(O)c1cccc(-c2ccc(/C=c3/sc4nc5ccccc5n4c3=O)o2)c1	.	22	68	89*	33
COC(=O)c1[nH]c2ccc(Cl)cc2c1NC(=O)C1CC1	0	2	-3	30	-7
Cc1sc2nc(SCC(=O)Nc3ccccc3F)[nH]c(=O)c2c1C	.	-3	.	.	.
N#Cc1ccsc1NC(=O)COc1ccc(-c2nnco2)cc1	1	19	4	65*	-28
O=C(CSc1ccc(Cl)cc1)Nc1cc(-c2nc3ncccc3o2)ccc1Cl	-5	2	16	20	35
COC(=O)c1c(C)[nH]c(C)c1-c1ccccc1	-4	5	81*[fluorescence artefact?]	4	-21
c1ccc(-c2noc(CN3CCc4sccc4C3)n2)cc1	0	-1	-14	6	-22
CN(C1(C)CCS(=O)(=O)C1)S(=O)(=O)c1ccc(F)cc1 (stereo not given)	.	-2	.	.	.
COc1ccc(OC)c(NC(=S)N(CCc2c(C)[nH]c3ccc(C)cc23)Cc2cccs2)c1	0	4	-9	13	85*
C(=N\Nc1nc2ccccc2s1)/c1ccco1	-1	5	43	23	-15
CC(=O)C1=C(C)NC(=O)NC1c1cccs1 (stereo not given)	-130	8	9	7	-27
Cc1nc(NC(=O)c2ccccc2)sc1-c1csc(Nc2ccc(F)cc2)n1	2	-27	55	38	-34
CC(C)Oc1ccc(CN2CCCC(CO)(Cc3ccc(F)cc3)C2)cc1 (stereo not given)	.	46*	.	.	.
CSc1nc2ccc3nc(NC(=O)C4COc5ccccc5O4)sc3c2s1 (stereo not given)	1	0	-3	-11	5
O=C(O)CSc1nnc(-c2ccc(S(=O)(=O)N3CCCC3)cc2)n1Cc1ccco1	0	1	85*	-28	-29
O=C(/C=C/c1ccc(Br)cc1)c1ccc(NC(=O)c2ccco2)cc1	-47	-25	77*[fluorescence artefact?]	-16	-24
O=C(NNC(=O)C1CC1)c1cc2cc3ccccc3nc2s1	3	-7	-1	-3	-5
SMILES	Bim-Mcl-1	MCL1 BIM primary	14-3-3 Bad PPI	Mcl1 Noxa PPI	Mcl1-Bid inh
CC(=O)N1C(=O)N(C(C)=O)C2C1N(C(C)=O)C(=O)N2C(C)=O (stereo not given)	-3	-3	-3	9	-11
Fc1cccc(C2NN=C(c3ccccc3)S2)c1 (stereo not given)	0	3	6	12	-32
C=CCn1c(SCC(=O)Nc2ccc(N3CCOCC3)cc2)nnc1-c1ccncc1	.	-3	.	.	.
CC(C)NC(=O)c1ccc(COCC(F)(F)F)cc1	-3	1	1	17	87*
O=C(CN(Cc1ccccc1)C(=O)CNS(=O)(=O)c1ccc(Cl)cc1)NCC1CCCO1 (stereo not given)	.	-5	.	.	.
CC(C)n1c(SCC(=O)Nc2nncs2)nnc1C1CC1	.	1	.	.	.
O=C(CNCc1ccncc1)Nc1cc(S(=O)(=O)N2CCCCC2)ccc1Cl	-7	-2	34	35	55*
COc1ccc(NC2c3ncccc3C(=O)N2Cc2ccccc2)c(OC)c1 (stereo not given)	6	31	25	43	64*
CCC(=C(c1ccc(OC)cc1)c1ccc(OC)cc1)c1cn(CC(O)CN2CCN(C)CC2)c2ccccc12 (stereo not given)	9	-8	96*[fluorescence artefact?]	2	-30
Cc1nnc(NC(=O)c2sc3nc(-c4cccs4)cc(C(F)(F)F)c3c2N)s1	2	8	-2	98*	45
Cc1ccc(NC(=O)c2ccc(OC(=O)c3cc4ccccc4o3)cc2)cc1	0	2	19	-9	-6
Cn1c(CNc2ccc(Cl)cc2)nc2ccccc21	0	-3	-4	-5	-40
CCN(CC)C(=O)C1CCCN(Cc2ccc(N(C)C)cc2)C1 (stereo not given)	-4	10	48	49	36
Cc1ccc(O)c(NC(=O)c2noc3c2CCc2ccccc2-3)c1	-2	-9	-18	5	5
N#CC(C(=O)Nc1ccccc1)=C1CCCCC1	-2	7	-2	3	-1
COCCNC(=O)CSc1nc2ccc(N3CCOCC3)cc2c(=O)n1CCc1ccccc1	0	9	6	17	-25
O=C(Nc1nc(-c2cccnc2)cs1)c1ccccc1Cl	-3	6	-4	-16	-6
C/C=C/c1ccc(OCCn2cncn2)c(OC)c1	3	2	84*	14	10
O=c1cc(CO)oc(C(Nc2ccccn2)c2ccccc2F)c1O (stereo not given)	.	19	.	.	.
COCCn1c(SCC(=O)N2CCc3ccccc3C2)nc2cc(Cl)ccc2c1=O	-1	0	1	1	-17
COc1ccc(NC(=O)NCCCN2CCC(Cc3ccccc3)CC2)cc1	.	5	-3	52*	-9
COc1cc2[nH]c(=O)n(Cc3ccc(C(=O)NCC4CCCO4)cc3)c(=O)c2cc1OC (stereo not given)	1	1	6	-3	0
CCN(CC)C(=S)NC(=O)C12CC3CC(CC(C3)C1)C2	-3	-3	-8	7	-44
CC(C)(O)C1Cc2cc(/C=C/C(=O)O)c(O)cc2O1 (stereo not given)	-6	.	32	61*	-25

Screening results from PubChem BioAssay.
